# Test results taken from PubChem BioAssay (NCI).
# The panel holds about 83,000 compounds, 20% with a hit somewhere; the sample as a whole holds those more often.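 The endpoint reported here, percent growth, reads 100 for growth as untreated, 0 for no net growth and -100 for all cells dead.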 Unmarked numbers belong to inactive results. Calls of active or inactive are those of the source. The calls were made as follows: active = growth percent below 10; inactive = the rest.
# Tested on: T-47D breast
# Assay: NCI-60 one-dose screen, 48 h (100 = growth as untreated, 0 = no growth, -100 = all killed)
# Settings: 10 µM unless noted
row,Compound,growth
1,Cc1cccc2c3c(sc12)C(c1ccc(F)cc1)C(C#N)=C(N)O3 (stereo not drawn),66.1%
2,CCc1cccc2c3c(sc12)C(c1ccc(Cl)cc1)C(C#N)=C(N)O3 (stereo not drawn),27.8%
3,CCOC(=O)c1sc2ncc(-c3ccc(OC)cc3)n2c1C,93.6%
4,Cc1c(C(=O)NCCCc2ccccc2)sc2ncc(-c3ccc(Br)cc3)n12,103%
5,COc1ccc(NC2=C(Br)C(=O)C(C)=C(C)C2=O)cc1,-33.9% (active)
6,O=S(=O)(Nc1ccc(-c2nc(-c3cccc(OCCN4CCOCC4)c3)c(-c3ccnc(Br)c3)[nH]2)cc1)c1ccccc1,26.6%
7,Cc1ccc2c(n1)C(=O)C(Cl)=C(Nc1ccccc1C(C)C)C2=O,52.7%
8,COc1cccc(-c2nc(-c3ccc(NC(=O)C(C)C)cc3)[nH]c2-c2ccnc(Br)c2)c1,0.829% (active)
9,COc1ccc(-c2cc(-c3ccc(Cl)cc3)c(C#N)c(=O)n2CCCCCC(=O)Nc2ccccc2N)cc1,18.6%
10,CCOC(=O)Nc1ccc(-c2nc(-c3cccc(OC)c3)c(-c3ccnc(Br)c3)[nH]2)cc1,13%
11,CCn1cnc2c1c(=O)[nH]c(=O)n2CC1CCC(CNS(=O)(=O)c2ccc(OC3CCOCC3)c(F)c2)CC1 (stereo not drawn),19.9%
12,Cc1ccc(NC2=C(Cl)C(=O)c3nc(C)ccc3C2=O)cc1,-47.5% (active)
13,CCc1cccc2c3c(sc12)C(c1ccc(F)cc1)C(C#N)=C(N)O3 (stereo not drawn),42.1%
14,CCc1cccc2c1S/C(=C/c1ccc(OC)cc1)C2=O,53.9%
15,CCOC(=O)Nc1ccc(-c2nc(-c3cccc(OCCN4CCOCC4)c3)c(-c3ccnc(Br)c3)[nH]2)cc1,35.6%
16,COc1cccc(-c2nc(-c3ccc(NC(=O)c4ccccc4)cc3)[nH]c2-c2ccnc(Br)c2)c1,14.7%
17,O=C(CCN1C(=O)/C(=C/c2ccc(O)cc2)SC1=S)Nc1ccccc1,104%
18,CC1=C(C)C(=O)C(Nc2cccc(C(=O)OC(C)(C)C)c2)=C(Br)C1=O,-0.52% (active)
19,Cc1ccc(C(CC(=O)O)c2c(C)[nH][nH]c2=O)cc1 (stereo not drawn),86.6%

row,Compound,growth
1,CCCCn1c(-c2ccc(-c3nc(-c4ccc(Cl)cc4)no3)cc2)nc(-c2ccccc2)c1-c1ccccc1,76.3%
2,CCCCCCn1c(-c2ccc(C(=O)O/N=C(\N)c3ccc(OC)cc3)cc2)nc(-c2ccccc2)c1-c1ccccc1,-30.4% (active)
3,Cc1cccc(NC2=C(Cl)C(=O)c3nc(C)ccc3C2=O)c1,-50.2% (active)
4,O=C(CCN1C(=O)/C(=C/c2ccc(O)cc2)SC1=S)Nc1ccc(Cl)cc1,102%
5,COC(=O)Nc1ccc(-c2nc(-c3cccc(OC)c3)c(-c3ccnc(Br)c3)[nH]2)cc1,22.2%
6,O=C1/C(=C/c2ccccc2[N+](=O)[O-])Oc2ccc(O)c(O)c21,39.8%
7,Cc1cccc2c3c(sc12)C(c1ccc(Cl)cc1)C(C#N)=C(N)O3 (stereo not drawn),45.9%
8,Cc1ccc(-c2cnc3sc(C(=O)NCCc4ccccc4)c(C)n23)cc1,70%
9,CCCCCCn1c(-c2ccc(C(=O)O/N=C(\N)c3ccc4c(c3)OCO4)cc2)nc(-c2ccccc2)c1-c1ccccc1,-11.9% (active)
10,CC(C)OC(=O)Nc1ccc(-c2nc(-c3cccc(OCCN4CCOCC4)c3)c(-c3ccnc(Br)c3)[nH]2)cc1,31.2%
11,CCCCCCn1c(-c2ccc(C(=O)O/N=C(\N)c3ccc4ccccc4c3)cc2)nc(-c2ccccc2)c1-c1ccccc1,28.9%
12,O=C(Nc1ccc(-c2nc(-c3cccc(OCCN4CCOCC4)c3)c(-c3ccnc(Br)c3)[nH]2)cc1)c1ccccc1,27.6%
13,CCOC(=O)c1sc2ncc(-c3ccc(C)cc3)n2c1C,89%
14,CC(C)C(=O)Nc1ccc(-c2nc(-c3cccc(OCCN4CCOCC4)c3)c(-c3ccnc(Br)c3)[nH]2)cc1,39%
15,CCOC(=O)C1=C(N)Oc2c(sc3c(C)cccc23)C1c1ccc(Cl)cc1 (stereo not drawn),17.6%
16,CCOC(=O)C1=C(N)Oc2c(sc3c(C)cccc23)C1c1ccc(OC)cc1 (stereo not drawn),26%
17,CCC(=O)Nc1ccc(-c2nc(-c3cccc(OC)c3)c(-c3ccnc(Br)c3)[nH]2)cc1,28.4%
18,Cc1cccc2c1S/C(=C/c1ccc([N+](=O)[O-])cc1)C2=O,85%
19,CCOC(=O)C1=C(N)Oc2c(sc3c(CC)cccc23)C1c1ccc(F)cc1 (stereo not drawn),26.8%
